Reference: PubChem BioAssay (Tox21)
Inconclusive results are not listed. Active and inactive are the calls of the source. Unless noted, calls follow the shape of the dose curve; as a rule, active = well fitted curve in the direction sought with a large enough effect in the repeat runs; inconclusive = weak or mixed curves; inactive = no such curve, though single readings can be large; an effect the other way counts as inactive or inconclusive. Residues, ends and D or L forms follow the SMILES beside them.

What was measured:
[1] = qHTS assay for small molecule agonists of the p53 signaling pathway (AID 651631; calls by dose curve; also: nearly all actives have a fitted effect of over 15% in size; also: potency is read from the fitted curve at half-maximal effect)
Outline: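 We treat p53RE-bla HCT-116 cells with compounds for 16 h at 37 °C, add LiveBLAzer B/G FRET substrate for 2 h at room temperature, and measure fluorescence intensity.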

[2] = qHTS assay for small molecules that induce genotoxicity in human embryonic kidney cells expressing luciferase-tagged ATAD5 (AID 651632); also: nearly all actives have a fitted effect of over 15% in size; also: potency is read from the fitted curve at half-maximal effect
Outline: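 Luminescence read-out: after 16 hr compound exposure at 37C, ATAD5-luciferase HEK293T cells received Amplite, 30 min RT, then CCD imaging. A rise in signal marks genotoxic stress.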

[3] = qHTS assay for small molecule agonists of the p53 signaling pathway - cell viability (AID 651633; calls by dose curve;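 also: p53RE-bla HCT reporter cells with a stable beta-lactamase p53 reporter; nearly all actives have a fitted effect of over 30% in size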)
Outline: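 Viability counter-read: CellTiter-Glo luminescence (30 min, room temperature) in the same p53RE-bla plates. These plates had been exposed to compounds for 16 h at 37 C.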

[4] = qHTS assay for small molecules that induce genotoxicity in human embryonic kidney cells expressing luciferase-tagged ATAD5 - cell viability (AID 651634; calls by dose curve; also: nearly all actives have a fitted effect of over 25% in size)
Outline: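 HEK293T ATAD5-luc cells, 2,000/well; compound 15.5 hr, 37C/5% CO2; CellTiter-Fluor 30 min, 37C; fluorescence read.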

[5] = qHTS assay for small molecule disruptors of the mitochondrial membrane potential - cell viability (AID 720634; calls by dose curve;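 also: human HepG2 liver cancer cells; nearly all actives have a fitted effect of over 20% in size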)
Outline: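 Luminescence from CellTiter-Glo (ATP content) gave viability in HepG2 cells, read in the same wells as the MMP dye assay after 1 hr compound exposure at 37 C.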

[6] = qHTS assay for small molecule disruptors of the mitochondrial membrane potential (AID 720635); also: potency is read from the fitted curve at half-maximal effect
Outline: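 Mitochondrial membrane potential tracked with Mito-MPS dye, red aggregates (ex 540/em 590 nm) against green monomers (ex 490/em 535 nm). Compound treatment 1 hr at 37C, dye 30 min in HepG2.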

[7] = qHTS assay to test for compound auto fluorescence at 590 nm (red) in HepG2 cells (AID 720674)
Outline: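 1 hr compound incubation on HepG2 cells, 37 C, 5% CO2; plate read ex 540 nm / em 590 nm; intensities reported as Rose Bengal sodium equivalents.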

[8] = qHTS assay to test for compound auto fluorescence at 535 nm (green) in HepG2 cells (AID 720675)
[9] = qHTS assay to test for compound auto fluorescence at 460 nm (blue) in HEK293 cells (AID 720678)
Outline: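 HEK293 cells (2,000 per well, medium with 10% dialyzed FBS) attached for 4-5 hr at 37C, then received compound and stood overnight at 37C, 5% CO2. Blue fluorescence was read at Ex/Em 405/460 nm and expressed relative to triamterene.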

[10] = qHTS assay to test for compound auto fluorescence at 535 nm (green) in HEK293 cells (AID 720680)
[11] = qHTS assay to test for compound auto fluorescence at 460 nm (blue) in HEK293 cell free culture (AID 720681)
Outline: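 Blue fluorescence (Ex 405/Em 460 nm, triamterene-equivalent) was read immediately after pin transfer of compound or DMSO into medium (DMEM, 10% FBS) without cells.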

[12] = qHTS assay to test for compound auto fluorescence at 535 nm (green) in HEK293 cell free culture (AID 720682)
Outline: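 Green-channel intensity (Ex/Em 485/535 nm) was recorded from compound-treated wells containing only DMEM with 10% FBS. Fluorescein provided the equivalency standard.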

[13] = qHTS assay to test for compound auto fluorescence at 590 nm (red) in HEK293 cell free culture (AID 720683)
Outline: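 Red-channel autofluorescence of compounds in culture medium (DMEM, 10% FBS), no cells, measured at 540/590 nm. Rose Bengal sodium is the reference fluorophore for equivalence.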

[14] = qHTS assay to test for compound auto fluorescence at 590 nm (red) in HepG2 cell free culture (AID 720684)
Outline: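 Cell-free; medium MEM + 10% FBS; compound or DMSO added by pintool; read Ex 540/Em 590 nm; Rose Bengal sodium as red reference fluorophore.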

[15] = qHTS assay to test for compound auto fluorescence at 460 nm (blue) in HepG2 cell free culture (AID 720685)
Outline: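 Cell-free plates of MEM plus 10% FBS received 23 nL compound or DMSO vehicle; blue-channel (405/460 nm) intensity scored against triamterene as reference fluorophore.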

[16] = qHTS assay to test for compound auto fluorescence at 535 nm (green) in HepG2 cell free culture (AID 720686)
[17] = qHTS assay to test for compound auto fluorescence at 460 nm (blue) in HepG2 cells (AID 720687)
Outline: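 Blue-channel autofluorescence (Ex/Em 405/460 nm, triamterene-equivalent) was measured after 1 hr compound exposure at 37 C, 5% CO2. Cells were HepG2, plated overnight at 37 C in MEM plus 10% FBS.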

[18] = target: Glucocorticoid receptor (Homo sapiens) (UniProt P04150); assay: qHTS assay to identify small molecule agonists of the glucocorticoid receptor (GR) signaling pathway (AID 720691; active = well fitted activation curve with a large enough effect in the signal ratio in the repeat runs, not every such curve was filed as active; the % refers to the signal ratio; also: potency is read from the fitted curve at half-maximal effect); conditions: GR-bla HeLa, beta-lactamase reporter ratio, 18 h; activation: at 62.4 µM (top of the series)
Outline: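 HeLa GR-bla reporter line; cells pre-incubated 4 h, compound in DMSO 18 h at 37 C; LiveBLAzer B/G FRET substrate 2 h RT; fluorescence intensity read-out.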

[19] = qHTS assay to test for compound auto fluorescence at 590 nm (red) in HEK293 cells (AID 720679)
Outline: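 HEK293 cells (2,000/well, medium with 10% dialyzed FBS) attached for 4-5 hr at 37C, received 23 nL compound and were incubated overnight at 37C, 5% CO2. Red fluorescence was then read at 540/590nm Ex/Em, referenced to Rose Bengal sodium.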

[20] = target: Glucocorticoid receptor (Homo sapiens) (UniProt P04150); assay: qHTS assay to identify small molecule antagonists of the glucocorticoid receptor (GR) signaling pathway (AID 720692; active = well fitted inhibition curve with a large enough effect in the signal ratio in the repeat runs, not every such curve was filed as active; the % refers to the signal ratio)
Outline: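 Read-out: beta-lactamase FRET substrate fluorescence, 2 h at room temperature, in HeLa cells stably carrying a GRE-driven bla reporter. Compounds were co-incubated with 5 nM dexamethasone agonist (final) for 18 h at 37 C.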

Measured: Potency

Sequence of Glucocorticoid receptor (Homo sapiens) (P04150 whole entry, looked up): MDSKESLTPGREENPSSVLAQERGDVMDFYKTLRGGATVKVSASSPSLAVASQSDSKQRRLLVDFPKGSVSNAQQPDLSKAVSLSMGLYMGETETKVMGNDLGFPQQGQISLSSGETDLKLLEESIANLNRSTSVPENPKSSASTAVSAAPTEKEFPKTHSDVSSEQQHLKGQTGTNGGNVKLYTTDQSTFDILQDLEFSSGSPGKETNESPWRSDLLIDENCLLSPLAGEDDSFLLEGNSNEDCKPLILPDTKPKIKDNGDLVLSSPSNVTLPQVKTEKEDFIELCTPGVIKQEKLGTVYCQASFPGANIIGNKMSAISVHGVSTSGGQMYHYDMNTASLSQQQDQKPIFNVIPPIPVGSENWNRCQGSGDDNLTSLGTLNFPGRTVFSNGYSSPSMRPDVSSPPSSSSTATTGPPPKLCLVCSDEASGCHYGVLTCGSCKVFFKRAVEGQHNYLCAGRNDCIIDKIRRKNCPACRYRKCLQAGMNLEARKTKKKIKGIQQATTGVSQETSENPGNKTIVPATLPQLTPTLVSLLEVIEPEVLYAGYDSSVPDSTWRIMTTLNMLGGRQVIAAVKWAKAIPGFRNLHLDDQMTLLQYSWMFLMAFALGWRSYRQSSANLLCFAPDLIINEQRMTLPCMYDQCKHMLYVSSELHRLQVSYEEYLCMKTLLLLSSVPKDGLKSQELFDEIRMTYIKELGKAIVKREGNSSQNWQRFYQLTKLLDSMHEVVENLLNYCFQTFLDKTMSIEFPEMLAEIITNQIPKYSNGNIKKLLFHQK

CCOc1cc(CC(=O)N[C@@H](CC(C)C)c2ccccc2N2CCCCC2)ccc1C(=O)O
active: [18] 8.11 µM
not listed: [19] | [20]
inactive: all other assays above

CN1C(=O)C[C@@H](C(=O)N[C@@H](Cc2cnc[nH]2)C(=O)N2CCC[C@H]2C(N)=O)NC1=O
not listed: [18] | [19] | [20]
inactive: all other assays above

CCN(CC)CCOC[C@H]1O[C@@H](O)[C@H](OCCN(CC)CC)[C@@H](O)[C@@H]1O
not listed: [12]
inactive: all other assays above

O=C(O)COc1ccc(C(=O)c2cccs2)c(Cl)c1Cl
not listed: [11]
inactive: all other assays above

Cc1cnc(C(=O)O)c[n+]1[O-]
not listed: [11] | [18] | [20]
inactive: all other assays above

C[N+]1(CCCCC[N+]2(C)CCCC2)CCCC1
not listed: [19]
inactive: all other assays above

CC/C=C\C/C=C\C/C=C\C/C=C\C/C=C\C/C=C\CCC(=O)O
not listed: [11] | [12] | [20]
inactive: all other assays above

c1ccc(-n2cnnn2)cc1
not listed: [11]
inactive: all other assays above

O=C(O)COc1ccccc1/C=N/NC(=O)c1ccncc1
not listed: [18] | [19] | [20]
inactive: all other assays above

C[C@H](NCCc1ccc(O)cc1)[C@H](O)c1ccc(O)cc1
not listed: [19]
inactive: all other assays above

CC(C)OC(=O)Nc1ccc2nc(-c3cscn3)[nH]c2c1
active: [1] 2.37 µM | [2] 10.6 µM | [6] 9.87 µM
not listed: [18] | [19] | [20]
inactive: all other assays above

CC(C)[C@H](NC(=O)[C@H](CC(=O)O)NC(=O)[C@H](CCCCN)NC(=O)[C@@H](N)CCCN=C(N)N)C(=O)N[C@@H](Cc1ccc(O)cc1)C(=O)O (H-RKDVY-OH)
not listed: [19]
inactive: all other assays above

CC(C)[N+]1(C)[C@@H]2CC[C@H]1CC(OC(=O)C(CO)c1ccccc1)C2 (some centres not stated)
not listed: [19] | [20]
inactive: all other assays above

C=N[C@@H](C(=O)N[C@@H]1C(=O)N2[C@@H]1SC(C)(C)[C@@H]2C(=O)O)c1ccccc1
not listed: [11] | [18] | [20]
inactive: all other assays above
